Records with an inconclusive call do not appear. Activity calls are given as the source filed them. The calls were made as follows: active = hit-call score of the fitted dose curve at least 0.9, where 1 is the maximum; inconclusive = response in the unintended direction; inactive = score below 0.9.

A word on the AC50: it is the midpoint of the concentration-response curve, whichever way the signal moves.

This assay relates to Japanese medaka Peroxisome Proliferator-activated Receptor alpha (PPARa), gene 100304458. Kind of assay: ATG_jmPPARa_EcoTox2: Attagene TRANS-FACTORIAL EcoTox-2 HepG2 Assay for Japanese medaka Peroxisome Proliferator-activated Receptor alpha (PPARa). The protocol:
ATG_EcoTox2 is a cell-based, multiplexed assay created by modifying the existing Attagene TRANS-FACTORIAL system to include a panel of nuclear receptors from some or all the following species: human (Homo sapiens), african clawed frog (Xenopus laevis), rainbow trout (Oncorhynchus mykiss), japanese medaka (Oryzias latipes), and zebrafish (Danio rerio). The ECOTOX2-FACTORIAL format uses HepG2, a human liver cell line, with measurements taken at 24 hours after chemical dosing in a 24-well plate. ATG_jmPPARa_EcoTox2 is one of 29 assay components calculated in the ATG_EcoTox2 assay. It is designed to make measurements of mRNA induction, a form of inducible reporter, as detected with fluorescence intensity signals by Reverse transcription polymerase chain reaction (RT-PCR) and Capillary electrophoresis technology.The assay endpoint ATG_jmPPARa_EcoTox2 was analyzed in the positive analysis fitting direction relative to DMSO as the negative control and baseline of activity. Using a type of inducible reporter, measures of mRNA for gain-of-signal activity can be used to understand the reporter gene at the transcription factor-level as they relate to the gene PPARa. Furthermore, this assay endpoint can be referred to as a […], because this assay has produced multiple assay endpoints where this one serves a reporter gene function. To generalize the intended target to other relatable targets, this assay endpoint is annotated to the nuclear receptor intended target family, where the subfamily is non-steroidal.
Human liver HepG2 cells are transiently transfected with multiple reporter transcription units (MRTUs) in 6-well plates using FuGene 6 reagent (Roche; 3 ml FuGene/1 mg DNA). The MRTU constructs are regulated by a cis-regulating element (promoter). Each RTU expresses a GAL4-UAS that regulates the transcription of a nearby target reporter gene sequence. A major difference between the CIS and TRANS system is that in CIS activities of endogenous TFs are measured, whereas the TRANS assay evaluates changes in activities of exogenous, chimeric NR-Gal4 proteins. […] At the end of 24 hour incubation, total RNA was isolated using TriZol reagent (Invitrogen). The isolated RNA is then reverse-transcribed using oligo(dT) primer and Mo-MLV reverse transcriptase (Invitrogen) with DNAse I (Ambion) treatment for 30 min. The one-tenth of the produced cDNA was amplified by PCR using Taq DNA polymerase (Invitrogen) and two reporter sequence-specific primers. The PCR products were fluorescently labeled by primer extension with 6-arboxyfluorescein (6-FAM) 5'-labeled reporter sequence-specific primer (2 min at 95 C, 20 s at 68 C and 10 min at 72 C) and these products were digested with 5U of HpaI (New England Biolabs) for 2h at 37 C. The fragments were purified using Qiaquick PCR columns (Qiagen), analyzed on an ABI 3130xL genetic analyzer (Applied Biosystems) with peak positions identified by using a set of X-rhodamine (ROX)-labeled MapMarker1000 molecular weight standards (BioVentures). The raw capillary electrophoresis data was processed using Attagraph software (Attagene).
As for `Cc1ccc(C)c(OCCCC(C)(C)C(=O)O)c1`, the outcome was inactive.

With `Cc1nc(-c2ccc(C(F)(F)F)cc2)sc1C(=O)NCc1ccc(OC(C)(C)C(=O)O)cc1`, the AC50 is 0.0807 µM (active).

`CC(C)(Oc1ccc(Cl)cc1)C(=O)O`: the compound was called inactive.

Turning to `CC(C)(Oc1ccc(C2CC2(Cl)Cl)cc1)C(=O)O` (stereo unspecified), the half-maximal activity concentration (AC50) is 58.5 µM (active).

With `CC(C)(Oc1ccc(CCNC(=O)c2ccc(Cl)cc2)cc1)C(=O)O`, the AC50 is 45.9 µM (active).

For `CC(C)OC(=O)C(C)(C)Oc1ccc(C(=O)c2ccc(Cl)cc2)cc1`, the compound was called inactive.

As to `Cc1cccc(Nc2cc(Cl)nc(SCC(=O)O)n2)c1C`, the AC50 is 63.8 µM (active).

As for `CN(CCOc1ccc(CC2SC(=O)NC2=O)cc1)c1ccccn1` (stereo unspecified), the outcome was inactive.

Take `C=C(c1ccc(C(=O)O)cc1)c1cc2c(cc1C)C(C)(C)CCC2(C)C`: the outcome was inactive.

As to `C[C@@H]1C[C@H]2[C@@H]3CCC4=CC(=O)C=C[C@]4(C)[C@@]3(F)[C@@H](O)C[C@]2(C)[C@@]1(O)C(=O)COP(=O)(O)O`, the call was inactive.

Consider `C[C@]12C=CC(=O)C=C1CC[C@@H]1[C@@H]2C(=O)C[C@@]2(C)[C@H]1CC[C@]2(O)C(=O)CO`, for which the outcome was inactive.
